This note sets out measurements from PubChem BioAssay AID504832 (National Center for Advancing Translational Sciences (NCATS), 2011).

Among all 310,000 compounds or so, about 18,000 (5.8%) were called active. Entries that show only a call come without a potency. Another 22% or so got no clear call; they are omitted. This is one part of a sample in which actives are shown more often than they occur. Unmarked numbers belong to inactive results. Calls come from the whole dose curve; as a rule, active = well fitted inhibition curve with a large enough effect; inconclusive = small, poorly fitted or top-dose-only effect, or another doubt; inactive = no such curve, though single readings can be large or run the other way.
Potency is the fitted concentration of half-maximal effect.

This assay is described as follows: Primary qHTS for delayed death inhibitors of the malarial parasite plastid, 48 hour incubation. As to conditions: P. falciparum luciferase growth in erythrocytes; series mostly up to 28.7 µM. In short, it runs like this: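 Luciferase-expressing P. falciparum in infected erythrocytes (2% hematocrit, 0.1% parasitemia final) in RPMI 1640/0.5% Albumax were exposed to compound for 48 hours at 37 C, 5% CO2; growth read as luminescence.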
As for `Cc1ccccc1NC(=O)Cc1nc(COC(=O)c2ccc(C(F)(F)F)cc2)cs1`, the Potency result is “inactive”.
The same measure, in the same setting: under `CCCCNC(=O)CN1C(=O)NC(Cc2ccccc2)(Cc2ccccc2)C1=O` stands “inactive”.
For `COc1ccc(-c2[nH]ncc2CN(C)Cc2cccnc2)c(F)c1`, the Potency result was “inactive”.
The same measure, in the same setting: the same measure for `CCOC(=O)C1CCN(S(=O)(=O)c2ccc3c(c2)N(C(C)=O)CCO3)CC1`: “inactive”.
Same read-out and setting: the same measure for `CC(C)OC(=O)CN1C(=O)c2ccccc2C1=O`: “inactive”.
The same measure, in the same setting: under `CN(CCO)Cc1csc2ccc(Br)cc12` stands “inactive”.
As to `Cc1ccccc1C(=O)Nc1ccccc1NC(=O)c1ccccc1C`, the activity change, negative = inhibition is 1.11% [at 0.00184 µM].
As for `CC(=O)Oc1ccccc1C1=NN(C(C)=O)C(c2ccccc2)C1` (stereo not given), the Potency result is “inactive”.
As for `CCN(CC)CCn1cnc2c1c(=O)[nH]c(=O)n2Cc1ccccc1`, the Potency result is “inactive”.
On to `COc1ccc(NC(=S)NCC2CCN(c3ccc(OC)cc3)C2)cc1` (stereo not given), for which the Potency is 11.7 µM (active).
With `Cc1cc(C)cc(NC(=O)COc2coc(CN3CCN(c4ccccc4)CC3)cc2=O)c1`, the Potency was 13.1 µM (active).
As for `CC1CCCC(NC(=O)c2cc(-c3ccncc3)nc3ccccc23)C1C` (stereo not given), the Potency result was “inactive”.
On to `Cc1nc2nc(C)c(NS(=O)(=O)c3ccc(C(C)(C)C)cc3)c(=O)n2[nH]1`, for which the Potency result was “inactive”.
For `Cn1cc(C(=O)NCc2ccccc2F)cn1`, the Potency result is “inactive”.
On the same count and under the same terms, under `O=C(COc1coc(CN2CCN(c3ccccc3F)CC2)cc1=O)N1CCc2ccccc21` stands “inactive”; under `Cc1ccc(CNC(=O)C(=O)c2cn(CC(=O)N3CCCC3)c3ccccc23)cc1`, “inactive”; under `C/C(=N\NC(N)=S)c1ccncc1`, 3.29 µM (active).
Same read-out and setting: under `CCc1nnc(NC(=O)C2CCN(C(=O)c3ccccc3C)CC2)s1` stands “inactive”; under `CC1CCCN(CC(O)COCc2ccccc2)C1` (stereo not given), “inactive”; under `CCN(CC)CCNC(=O)c1ccc(NC(=O)c2c(F)cccc2Cl)cc1`, “inactive”.
For `CC(=O)N1CCc2c(sc(NC(=O)CCS(=O)(=O)c3ccccc3)c2C#N)C1`, the Potency result was “inactive”.
Same read-out and setting: the same measure for `O=C(COC(=O)c1cc(S(=O)(=O)N2CCOCC2)ccc1Cl)NCCc1ccccc1`: “inactive”; for `Cc1cc(NC(=O)CSc2nc3cc(Cl)ccc3c(=O)n2Cc2ccco2)no1`: “inactive”.
On the same count and under the same terms, under `Cc1ccc(S(=O)(=O)Nc2ccc3ncccc3c2)cc1` stands “inactive”.
Same read-out and setting: the same measure for `CCc1ccc(NC(=O)Cn2ncn3c(cc4ccccc43)c2=O)cc1`: “inactive”.
`COc1cc(OC)c(NS(=O)(=O)c2cn(C)cn2)cc1Cl`: the Potency entry is “inactive”.
The same measure, in the same setting: under `Cc1cc(C)cc(NC(=O)NCc2ccccn2)c1` stands “inactive”; under `Cn1nnnc1SCC(=O)Nc1nc2ccccc2s1`, “inactive”; under `CC(C)c1ccc(NC(=O)[C@@H](NC(=O)N2CC(=O)Nc3ccccc32)C(C)C)cc1`, “inactive”.
Still for that read-out and setting: the same measure for `CCc1ccc(NC(=O)Cn2nnc(C(=O)NCc3ccc4c(c3)OCO4)c2N)cc1`: “inactive”.
Same read-out and setting: the same measure for `COc1cc(Cl)ccc1OCc1cc(C(=O)N(C)CCc2c(C)n[nH]c2C)no1`: “inactive”; for `CCOc1ccccc1Oc1cn[nH]c1-c1ccc(OC)cc1O`: 11.7 µM (active); for `O=C(NCCCc1ccccc1)C(=O)c1c[nH]c2ccccc12`: “inactive”.
Take `O=S(=O)(NC1CC1)c1ccc(F)c(F)c1`: the Potency entry is “inactive”.
On to `O=C(NCc1ccccn1)C1CCN(S(=O)(=O)c2ccc(Br)cc2)CC1`, for which the Potency result was “inactive”.
`Clc1ccc(-n2nnnc2-c2cnc(-c3ccccn3)nc2-c2cccs2)cc1`: the Potency is 3.7 µM (active).
As for `CC1(c2ccc(Cl)cc2Cl)NC(=O)N(CC(=O)Nc2cccnc2Cl)C1=O` (stereo not given), the Potency result is “inactive”.
`COc1cccc(NC(=O)N2CCCC2C(=O)NC2CCCCC2)c1` (stereo not given): the Potency result is “inactive”.
As to `O=C(CN1CCN(c2cccc(Cl)c2)CC1)Nc1ccc(S(=O)(=O)N2CCOCC2)cc1`, the Potency was 10.4 µM (active).
Still for that read-out and setting: the same measure for `CC(C)(C)NC(=O)C(=O)NN=C1CCCCCCC1`: “inactive”; for `Cc1ccc(SCC(=O)NNC(=O)c2ccc(S(C)(=O)=O)cc2)cc1`: “inactive”.
The same measure, in the same setting: the same measure for `Cc1cccc([C@@H]2[C@@H]3C(=O)N(Cc4ccccc4)C(=O)[C@@H]3[C@]3(Cc4ccc(Cl)cc4)C(=O)N(c4cccc(Cl)c4)C(=O)N23)c1`: 4.15 µM (active); for `CCCCN(C(=O)c1ccc(S(=O)(=O)N2CCOCC2)cc1)C1CCS(=O)(=O)C1` (stereo not given): “inactive”.
Take `COCCN(CCOC)C(=S)Nc1ccccc1Cl`: the Potency result is “inactive”.
Same read-out and setting: the same measure for `CCN(CC)c1ccc(/C=N/Nc2nc(C)cc(C)n2)c(O)c1`: 7.38 µM (active); for `CCOc1ccc(S(=O)(=O)NCCC(=O)NCC2CCCO2)cc1` (stereo not given): “inactive”; for `O=C(CCc1nnc2ccc(NCc3ccco3)nn12)Nc1cc(F)ccc1F`: “inactive”.
As to `COc1ccc(S(=O)(=O)NCc2cccnc2)cc1NC(=O)c1ccc(C)cc1`, the Potency entry is “inactive”.
Turning to `CC(=O)NCCn1c(SCC(=O)Nc2ccc(C)cc2)nc2ccccc2c1=O`, the Potency entry is “inactive”.
Still for that read-out and setting: under `COc1ccc(C2Nc3ccccc3C(=O)N2Cc2ccccc2)cc1Cn1nnc2ccccc21` (stereo not given) stands 3.7 µM (active); under `CCCCC(CC)CNCc1cccn1CCN1CCOCC1` (stereo not given), 11.7 µM (active); under `CC(C)C(=O)NC(=S)Nc1ccccc1F`, “inactive”.
The same measure, in the same setting: the same measure for `COc1ccc(C(=O)n2nc(C)c(Br)c2C)cc1OC`: “inactive”.
On the same count and under the same terms, under `COc1ccccc1OCCNC(=O)CCNC(=O)c1ccccc1Cl` stands “inactive”; under `COc1ccc(S(=O)(=O)N2CCN(C)CC2)c(C)c1`, “inactive”.
`CN(C)S(=O)(=O)c1ccc(C(=O)NCCN=C2NS(=O)(=O)c3ccccc32)cc1`: the Potency result is “inactive”.
Same read-out and setting: the same measure for `O=C(O)c1cccnc1Sc1ncnc2sc3c(c12)CCC3`: “inactive”.
For the molecule `Cc1ccc(-c2nnc(Nc3ccc(C(=O)N(C)C)cc3)c3ccccc23)cc1S(N)(=O)=O`, the Potency was 9.28 µM (active).
The same measure, in the same setting: under `O=C(CC1C(=O)NCCN1CC(c1ccccc1)c1ccccc1)NCC1CCOCC1` (stereo not given) stands “inactive”; under `CCN(CC)CCCN=Cc1c(O)n(-c2ccc(C)cc2)c(=O)c2ccccc12`, “inactive”; under `CNc1nc(-c2ccccc2)cc(-c2ccccc2)n1`, “inactive”.
Same read-out and setting: under `CCCCn1c(N)c(N(CCC(C)C)C(=O)c2ccc([N+](=O)[O-])o2)c(=O)[nH]c1=O` stands “inactive”.
`COC(=O)C1CCCCN1C(=O)c1ccc(OC2CCN(C(C)=O)CC2)c(OC)c1` (stereo not given): the Potency entry was “inactive”.
For `CC(C)C[C@H](CO)Nc1nc(N(C)c2cccc(Cl)c2)c2ncn(C(C)C)c2n1`, the Potency was 13.1 µM (active).
On the same count and under the same terms, the same measure for `CCCS(=O)(=O)N1CCCC(C(=O)N2CCN(c3ccccc3)CC2)C1` (stereo not given): “inactive”; for `O=C(c1cc(COc2ccc(F)cc2F)on1)N1CCOCC1`: “inactive”.
As for `O=C(COC(=O)c1ccc(F)cc1)NCCCc1ccccc1`, the Potency entry is “inactive”.
Same read-out and setting: the same measure for `CCn1c(COc2ccccc2)nnc1SCC(=O)NCc1ccco1`: “inactive”; for `COc1ccccc1C(c1nnnn1C(C)(C)C)N1CCN(Cc2ccccc2)CC1` (stereo not given): 13.1 µM (active).
Still for that read-out and setting: under `COc1ccc(N(CC(=O)N2CCOCC2)S(=O)(=O)c2ccccc2)cc1Cl` stands “inactive”; under `CSCCC(NC(=O)c1ccc(Cl)cc1Cl)C(=O)NNC(=O)c1csc(N2CCOCC2)n1` (stereo not given), “inactive”; under `CSc1ncccc1C(=O)Nc1ccc(C)cn1`, “inactive”.
In the case of `CCc1cc(=O)oc2c(C)c(OCC(=O)NCCN3CCOCC3)ccc12`, the Potency result was “inactive”.
Still for that read-out and setting: the same measure for `COc1ccc(C)cc1Nc1nc(C)nc2c1oc1ccccc12`: “inactive”.
Regarding `CC1C(=O)C(C)C(c2ccc(O)cc2)NC1c1ccc(O)cc1` (stereo not given), the Potency was 6.57 µM (active).
On the same count and under the same terms, the same measure for `O=C(O)COCC(=O)NCc1csc2ccc(Cl)cc12`: “inactive”.
As for `Cc1cc(C)c(C)c(S(=O)(=O)Nc2ccc(O)cc2)c1C`, the Potency was 7.38 µM (active).
Regarding `Cc1ccc(CSCC2Nc3ccc(C(=O)N4CCN(c5ccc(F)cc5)CC4)cc3NC2=O)cc1` (stereo not given), the Potency entry is “inactive”.
On the same count and under the same terms, under `CCN(CC)c1ccc(S(=O)(=O)N2CCCCC2)cc1NC(=O)C1=COCCO1` stands 13.1 µM (active).
On to `COc1ccc(C(=O)Nc2ccccc2C(=O)NCc2ccco2)cc1`, for which the Potency result was “inactive”.
Regarding `COc1ccc(NC(=O)CCCNC(=O)Cn2cnc3sc4c(c3c2=O)CCCC4)cc1OC`, the Potency entry was “inactive”.
With `C[C@@H]1NC(=O)[C@@]2(C)[C@@H](c3ccccc3)[C@H]3COc4ccccc4[C@@H]3N2C1=O`, the Potency entry is “inactive”.
Still for that read-out and setting: under `O=C(Nc1ccccc1-c1nc2ccccc2[nH]c1=O)c1cccs1` stands “inactive”; under `CC(=O)Nc1ccc(/C=N/NC(=O)c2cccs2)cc1`, “inactive”; under `COCCOC(=O)c1[nH]c2c(c1C)C(=O)CC(c1ccc(OC)cc1)C2` (stereo not given), “inactive”.
As for `O=C(CSc1nc2[nH]ncc2c(=O)[nH]1)Nc1ccc(F)cc1`, the Potency result is “inactive”.
Still for that read-out and setting: under `CN1CCN(C(=O)CCc2ncc(C(F)(F)F)cc2Cl)CC1` stands “inactive”.
Same read-out and setting: under `COc1ccc(C(=O)Nc2ccc(C(=O)NCC3CCCO3)cc2)c(OC)c1OC` (stereo not given) stands “inactive”; under `CC1CC(=S)Nc2ccccc2N1Cc1ccccc1` (stereo not given), 10.4 µM (active); under `CS(=O)(=O)c1ccc(C(=O)OCC(=O)NNC(=O)COc2ccc(Cl)cc2)cc1`, “inactive”.
On the same count and under the same terms, the same measure for `CCN(CC)S(=O)(=O)c1ccc(N2CCOCC2)c(NC(=O)C2COc3ccccc3O2)c1` (stereo not given): “inactive”; for `CC(=O)c1c(C)[nH]c(C(=O)OCC(=O)Nc2c(C)cccc2C)c1C`: “inactive”.
With `CN(C(=O)C1CCN(c2ncnc3c2nc2n3CCCCC2)CC1)C1CCCCC1`, the Potency result is “inactive”.
As to `CCCc1nn(C)c2c(=O)[nH]c(-c3cc(S(N)(=O)=O)ccc3OCC)nc12`, the Potency entry was “inactive”.
Still for that read-out and setting: the same measure for `COc1ccccc1S(=O)(=O)c1c(C)cc(C)[nH]c1=O`: “inactive”; for `Fc1ccc2[nH]c3c(N4CCN(Cc5ccc6c(c5)OCO6)CC4)ncnc3c2c1`: 5.22 µM (active); for `CC(NC(=O)c1ccccc1C(=O)O)c1ccc(-n2ccnc2)cc1` (stereo not given): “inactive”.
`CCCCn1c(N)c(N(CC(C)C)C(=O)c2cnc(C)cn2)c(=O)[nH]c1=O`: the Potency result was “inactive”.
Same read-out and setting: under `Nc1cc(N)nc(SCc2cccc(F)c2)n1` stands “inactive”.
On the same count and under the same terms, the same measure for `COc1ccc(-n2ncc3c(SCC(=O)NNC(C)=O)ncnc32)cc1`: “inactive”.
Same read-out and setting: under `COc1cccc(C(=O)Nc2nnc(S(=O)(=O)N(C)c3ccccc3)s2)c1` stands “inactive”; under `CCCCn1nc(C(=O)Nc2cccc(C(=O)NC3CC3)c2)c2ccccc2c1=O`, 11.7 µM (active).
On to `CC(C(=O)NC1CCCCC1)N1C(=O)c2cccc3cccc1c23` (stereo not given), for which the Potency result was “inactive”.
For the molecule `CC(=O)c1ccc(NC(=O)C2CCCN2S(=O)(=O)c2cccs2)cc1` (stereo not given), the Potency result was “inactive”.
Take `CC(C)Oc1ccc(CCC(=O)NNC(=S)NCc2ccccc2)cc1`: the Potency is 1.65 µM (active).
